Assay outcomes (PubChem BioAssay)
Most compounds without a hit are left out; they make up all but 19% or so of the library.
IL1B secr inh: blocks inflammasome-driven IL-1 beta release; THP-1 LPS/ATP IL-1B secretion, AlphaLISA, 16 h; active compounds read low; activity change, % at 57.5 µM; hit rate 4.7% among 360,000; AID 743279; in the data active = activity change below about -50%; inconclusive = mostly about -30% to -49%
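THP-1 cells pretreated 1 hr with compounds (up to 57.5 uM final), then stimulated with LPS (250 ng/mL final) plus ATP (1.25 mM final); secreted IL-1B measured by AlphaLISA after 16 hr, decreased signal indicating inhibition.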
HT1080 IDH1KD tx: kills HT-1080 cells with IDH1 knockdown. HT-1080 IDH1 knockdown viability, ATP luminescence, 48 h. Potency, µM (titrated, usually from 46.1 µM), without a hit: at the highest dose activity, negative = toxicity, hits mostly cytotoxic. hit rate 2% among 360,000. AID 686971;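 also: potency is read from the fitted curve at half-maximal effect; 0% = DMSO wells and -100% = cell-free medium wells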
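Knockdown cells (IDH1KD HT-1080) received compounds 2 h after plating at 750 cells/well and were kept 48 h at 37 °C in 5% FBS RPMI. A CellTiter-Glo luminescence read gave % activity for curve fitting.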
DT40 TDP1 CPT: DT40-hTDP1 cell growth loss with CPT; AID 686979; Potency, µM (titrated, usually from 46.2 µM), without a hit: at the highest dose activity change, negative = growth inhibition, most hits filed as inhibitors; hit rate 12% among 420,000; chicken DT40 Tdp1-/-;hTDP1 cells + 20 nM CPT, ATP luminescence, 48 h; also: potency is read from the fitted curve at half-maximal effect; nearly all actives have a fitted effect of over 55% in size
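Cell growth measured by CellTiter-Glo luminescence after a minimum 48 h, 37 C compound exposure with 20 nM CPT in Tdp1-knockout DT40 cells stably expressing hTDP1, seeded 400/well; qHTS titration format.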
TDP1 cell noCPT: qHTS for Inhibitors of human tyrosyl-DNA phosphodiesterase 1 (TDP1): qHTS in cells in absence of CPT. DT40 Tdp1-/- hTDP1 cells, no CPT, ATP luminescence, 48 h. hit rate 15% among 420,000. Potency, µM (highest dose often 46.2 µM), for the others: at the highest dose activity change, negative = growth inhibition, usual class: inhibitors; also: potency is read from the fitted curve at half-maximal effect; nearly all actives have a fitted effect of over 55% in size
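DT40 Tdp1-/-;hTDP1 cells, no CPT (DMSO vehicle only), 400 cells/well; compounds pin-transferred; ≥48 hr, 37 °C; CellTiter-Glo 30 min RT dark, luminescence read.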
HT1080-NT tox: kills 2HG-producing HT-1080-NT fibrosarcoma cells; hit rate 1.6% among 360,000; HT-1080-NT fibrosarcoma viability, CellTiter-Glo ATP luminescence, 48 h; AID 686970; Potency, µM (titrated, usually from 46.1 µM), without a hit: at the top dose activity, negative = less viability, most hits filed as cytotoxic;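 also: NT is the 2HG producing partner of a matched IDH1 knockdown line; potency is read from the fitted curve at half-maximal effect; 0% = DMSO-treated cells and -100% = media-only wells without cells; nearly all actives have a fitted effect of over 55% in size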
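Fibrosarcoma NT cells, 750 per well in 5% FBS RPMI, were exposed to compound for 48 hours. Viability: CellTiter-Glo luminescence.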
* marks the source's active call; other numbers are inactive results; ? = inconclusive; / = no result given; [ ] = another dose, or the depositor's remark. Unless noted, calls follow the shape of the dose curve; as a rule, active = well fitted curve in the direction sought with a large enough effect; inconclusive = small, poorly fitted or top-dose-only effect, or another doubt; inactive = no such curve, though single readings can be large; an effect the other way counts as inactive or inconclusive. Unless noted, % is scaled to controls: 0 for no effect and ±100 for the full control effect.

SMILES	IL1B secr inh	HT1080 IDH1KD tx	DT40 TDP1 CPT	TDP1 cell noCPT	HT1080-NT tox
Cc1cc(Nc2cccc(Cl)c2)nc2ccc(NC(=O)c3cccnc3)cc12	/	/	13µM*	8.2µM*	/
COc1ccc(-c2nc3sc(CCNS(=O)(=O)c4ccccc4)c(C)n3n2)cc1	/	/	17%	-20%	/
O=C(C[C@@H]1C/C=C\CC[C@@H](Cc2ccc(F)cc2)C(=O)OC[C@@H](Cc2ccccc2)NC1=O)NCCO	11	7%	15µM*	?	16%
COc1ccc(C(=O)/C=C/c2ccccc2OC)c(OC(=O)c2ccc([N+](=O)[O-])cc2)c1	-97*	9%	?	?	11%
COC(=O)c1c(-c2cccs2)csc1NC(=O)c1cccnc1	-65*	-2%	16µM*	15µM*	-8%
CCn1nnnc1Sc1nc(C)nc2scc(-c3ccccc3)c12	/	/	?	8.9µM*	/
O=C(COc1ccc(/C=N/NS(=O)(=O)c2ccccc2)cc1)NCc1ccccc1	4	2%	0%	-28%	0%
Cc1nc(NCc2ccccn2)c2ccccc2n1	-9	-11%	13µM*	10µM*	?
CC(=O)c1ccc(N2CCN(C(=O)C3CCCN(S(=O)(=O)c4ccc(Br)s4)C3)CC2)cc1 (stereo not drawn)	/	/	15µM*	9.2µM*	/
CCCCCc1c(-c2ccc(Br)cc2)ncn1CCc1ccccc1OC	-83*	21µM*	6.5µM*	4.6µM*	16µM*
COc1ccc(CSc2ccc(-c3nc4ccccn4c3NCc3ccccc3)cc2OC)cc1	?	-2%	9.2µM*	8.2µM*	-25%
O=C(CSc1nnc(CN2CCCCC2)n1-c1ccccc1)c1ccc2c(c1)OCO2	-7	-1%	?	21µM*	-9%
O=C(O)CNc1nc(Cl)ccc1[N+](=O)[O-]	4	2%	1%	21%	8%
COC(=O)Nc1cc(C)nc2ccccc12	15	-2%	-16%	-21%	-6%
COc1ccc(N2CCN(C(=O)CSc3nc4[nH]ncc4c(=O)n3-c3ccc(Br)cc3)CC2)cc1	-24	-26%	?	?	-27%
CC(C)=CCC/C(C)=C/CNC(=O)CC1C[C@H](C(=O)N2CCOCC2)[C@@]2(C)c3[nH]c4ccccc4c3CCN2C1=O (stereo partly drawn)	?	8%	13µM*	12µM*	4%
Cc1cc(C)c2nc(SCC(=O)NCC3CCCO3)c(C#N)cc2c1 (stereo not drawn)	-51*	19%	8%	-9%	20%
COc1cc2ccnc(C=O)c2cc1OC	-6	?	4.6µM*	2.6µM*	-19%
COc1cc(CNc2ncnc3c2ncn3[C@H]2CN(Cc3ccc(F)cc3)C[C@@H](CO)O2)cc(OC)c1OC	0	3%	21µM*	?	19%
Cc1cc(C=O)c(C)n1-c1ccc(N2CCOCC2)cc1	?	-10%	?	?	-2%
CCOC(=O)c1[nH]c(C)c(C(=O)OC(C)C(=O)Nc2ncc(Cl)cc2Cl)c1C (stereo not drawn)	-17	-29%	18µM*	?	-24%
Cc1ccc(CN(c2ccc(C(=O)NCc3ccccn3)cc2)S(C)(=O)=O)cc1	-11	4%	4%	0%	14%
CCN(CC)C(=O)c1cc2c(=O)n3cccc(C)c3nc2s1	17	5%	-7%	-23%	3%
C/C(=N\NC(=O)c1cc(C2CC2)nc2ccccc12)c1ccc(O)cc1O	147	4.6µM*	6.5µM*	5.2µM*	?
COc1cc(C(=O)n2nc(C)c(Sc3ccc(Cl)cc3)c2C)cc(OC)c1OC	/	/	-28%	-24%	/
SMILES	IL1B secr inh	HT1080 IDH1KD tx	DT40 TDP1 CPT	TDP1 cell noCPT	HT1080-NT tox
O=C1C=C(c2cc(F)ccc2F)C[C@@H](c2ccc(F)cc2)C1	-25	10%	-21%	-19%	12%
CCOC(=O)C1CCN(C(=O)c2oc3ccc4c(c3c2C)C(O)CC2(CCCCC2)O4)CC1 (stereo not drawn)	6	-21%	?	?	-16%
CC(C)(C)Nc1ncnc2sc(-c3ccccc3)cc12	-17	-29%	26µM*	23µM*	-26%
CC(=O)OC1=CN(Cc2ccccc2)S(=O)(=O)c2ccccc21	/	/	-3%	-8%	/
Nc1cc2c(cc1Cl)-c1ccc([N+](=O)[O-])cc1C2=NO	3	?	8.2µM*	7.3µM*	20%
CCN(CC)C(=O)CSc1nc2ccc(NC(=O)CSc3nccn3C)cc2s1	-53*	-5%	-29%	16µM*	-22%
CCOC(=O)C1=C(c2ccccc2)OC(N)=C(C#N)C1c1cccs1 (stereo not drawn)	-9	?	-26%	-13%	-2%
Cc1ccc(C)c(NC(=O)Cn2nnc(C(=O)NCc3cccs3)c2N)c1	22	23µM*	?	?	?
Cc1ccccc1CCNC(=O)c1ccc(NC(=O)N2CC(C)Sc3ccccc32)cc1 (stereo not drawn)	/	/	18µM*	7.3µM*	/
CC(C)CCn1c(SCc2ccc(Cl)cc2)nc2c1c(=O)[nH]c(=O)n2C	-14	1%	16µM*	18µM*	2%
CCN(CC)S(=O)(=O)c1cccc(C(=O)NCCc2ccccc2)c1	22	-16%	?	?	-13%
COc1cc(OC)c2ccc(=O)oc2c1C(CCN1CCN(c2ccccc2)CC1)c1ccc(N(C)C)cc1 (stereo not drawn)	11	-7%	15µM*	?	0%
COc1ccccc1CNC(=O)CSCc1cnn(-c2ccccc2)c1-n1cccc1	-17	1%	?	16µM*	6%
COc1ccc(-n2nnc(-c3nsc(NC(=O)c4cccs4)n3)c2C)cc1OC	/	/	-28%	-28%	/
CCCSc1nnc2n(C)c(=O)c3c4c(sc3n12)CCC4	1	?	?	?	-20%
C[C@H](NCCc1ccc(O)cc1)[C@H](O)c1ccc(O)cc1	-20	12%	2%	18%	12%
Cc1csc(NC(=O)CCc2c(C)nc3cc(-c4cccc(F)c4)nn3c2C)n1	0	-5%	16µM*	21µM*	-16%
Cc1ccc2c(c1)C(c1ccccc1)N(C(=O)c1ccccc1[N+](=O)[O-])CC(=O)N2 (stereo not drawn)	20	-17%	12µM*	9.2µM*	2%
O=C(O)CCCC(=O)Nc1nc(-c2ccc(F)cc2)cs1	20	-1%	-3%	-9%	-9%
COc1cccc(C(=O)CSc2nnc(COc3cccc4cccnc34)o2)c1	-7	?	3.7µM*	4.1µM*	?
Cc1cccc(C)c1OCC(N)C(C)C (stereo not drawn)	-57*	0%	4%	13%	5%
CCCN1CCN(CCCNC(=O)c2ccc3nc(N4CCC(C)CC4)sc3c2)CC1	-8	-25%	-20%	?	-9%
